# Test results taken from the supplement of paper PMC6658780.
# Structures can show the parent of a compound that is named as a salt. ± gives the standard deviation of the averaged measurements.
# How the values were obtained:
# [1] = test system: Klebsiella pneumoniae KPC-119; assay: percent growth inhibition of drug alone vs DMSO control; higher = more growth inhibition; conditions: antibiotic (0.125x MIC): none (0.1% DMSO)
# [2] = test system: Klebsiella pneumoniae KPC-119; assay: percent growth inhibition of drug + antibiotic vs DMSO control; higher = more growth inhibition
# [3] = antibiotic (0.125x MIC): colistin, 7 µM
# [4] = antibiotic (0.125x MIC): colistin, 20 µM
# [5] = antibiotic (0.125x MIC): meropenem, 7 µM
smiles,measurement,setting,value
CC1CCc2c(N3CCC(O)CC3)c(F)cc3c(=O)c(C(=O)O)cn1c23 (stereo unspecified) [Nadifloxacin],percent growth inhibition of drug alone,[1]; 7 µM,6.2 ± 4.4%
same,percent growth inhibition of drug alone,[1]; 20 µM,36 ± 4.7%
same,percent growth inhibition,[2]; [3],82.4 ± 20%
same,percent growth inhibition,[2]; [4],98.1 ± 1.5%
CC[C@H]1OC(=O)[C@H](C)[C@@H](O[C@H]2C[C@@](C)(OC)[C@@H](O)[C@H](C)O2)[C@H](C)[C@@H](O[C@@H]2O[C@H](C)C[C@H](N(C)C)[C@H]2O)[C@](C)(OC)C[C@@H](C)C(=O)[C@H](C)[C@@H](O)[C@]1(C)O [Clarithromycin],percent growth inhibition of drug alone,[1]; 7 µM,0.744 ± 2.4%
same,percent growth inhibition of drug alone,[1]; 20 µM,3.19 ± 2.3%
same,percent growth inhibition,[2]; [4],3.22 ± 2.8%
COc1cccc2c1C(=O)c1c(O)c3c(c(O)c1C2=O)C[C@@](O)(C(=O)CO)C[C@@H]3O[C@H]1C[C@H](N)[C@@H](O)[C@H](C)O1 [Epirubicin hydrochloride],percent growth inhibition of drug alone,[1]; 7 µM,-1.63 ± 2.7%
same,percent growth inhibition of drug alone,[1]; 20 µM,-0.106 ± 4.7%
same,percent growth inhibition,[2]; [3],-0.818 ± 0.78%
CN(C)CCOC(c1ccc(Cl)cc1)c1ccccn1 (stereo unspecified) [Carbinoxamine maleate salt],percent growth inhibition of drug alone,[1]; 7 µM,-6.88 ± 0.94%
same,percent growth inhibition of drug alone,[1]; 20 µM,-3.08 ± 0.79%
same,percent growth inhibition,[2]; [4],-10.7 ± 4.1%
CO[C@@]1(NC(=O)Cc2cccs2)C(=O)N2C(C(=O)O)=C(COC(N)=O)CS[C@@H]21 [Cefoxitin sodium salt],percent growth inhibition of drug alone,[1]; 7 µM,5.37 ± 2%
same,percent growth inhibition of drug alone,[1]; 20 µM,7.08 ± 6.2%
same,percent growth inhibition,"[2]; antibiotic (0.125x MIC): gentamicin, 7 µM",8.4 ± 13%
CCC[C@@H]1C[C@@H](C(=O)N[C@@H]([C@H]2O[C@H](SC)[C@H](O)[C@@H](O)[C@H]2O)[C@H](C)Cl)N(C)C1 [Clindamycin hydrochloride],percent growth inhibition of drug alone,[1]; 7 µM,12 ± 1.4%
same,percent growth inhibition of drug alone,[1]; 20 µM,28.5 ± 0.74%
same,percent growth inhibition,[2]; [3],44.3 ± 4.1%
CC(C)(C)CC(C)(C)c1ccc(OCCOCC[N+](C)(C)Cc2ccccc2)cc1 [Benzethonium chloride],percent growth inhibition of drug alone,[1]; 7 µM,2.21 ± 0.87%
same,percent growth inhibition of drug alone,[1]; 20 µM,2.03 ± 2.5%
same,percent growth inhibition,[2]; [3],4.69 ± 10%
same,percent growth inhibition,[2]; [4],97.15 ± 0.41%
C=C1c2c(Cl)ccc(O)c2C(=O)C2=C(O)[C@]3(O)C(=O)C(C(N)=O)=C(O)[C@@H](N(C)C)[C@@H]3[C@@H](O)[C@H]12.O=C(O)c1cc(S(=O)(=O)O)ccc1O [Meclocycline sulfosalicylate],percent growth inhibition of drug alone,[1]; 7 µM,2.09 ± 6.8%
same,percent growth inhibition of drug alone,[1]; 20 µM,7.24 ± 1.1%
same,percent growth inhibition,[2]; [4],10.3 ± 2.3%
CC(C)Nc1cccnc1N1CCN(C(=O)c2cc3cc(NS(C)(=O)=O)ccc3[nH]2)CC1 [Delavirdine],percent growth inhibition of drug alone,[1]; 7 µM,-0.164 ± 2.9%
same,percent growth inhibition of drug alone,[1]; 20 µM,-1.86 ± 1%
same,percent growth inhibition,[2]; [3],-6.39 ± 0.99%
CCCCC(CC)CNC(=N)NC(=N)NCCCCCCNC(=N)NC(=N)NCC(CC)CCCC (stereo unspecified) [Alexidine dihydrochloride],percent growth inhibition,[2]; [5],99.739 ± 0.078%
CC1COc2c(N3CCN(C)CC3)c(F)cc3c(=O)c(C(=O)O)cn1c23 (stereo unspecified) [Ofloxacin],percent growth inhibition,[2]; [5],96.7 ± 3.1%
